# Data: PubChem BioAssay AID2330 (Broad Institute, 2010)
# About 2,800 (7.6%) of roughly 37,000 compounds were called active. About 1% were inconclusive and are not listed. The entries come from a sample that favours actives as a whole. A number with no mark means an inactive call. Cut-off read from the data, not from the text of the source: active = inhibition above about 80%; inconclusive = no clear call, values can overlap the other calls; inactive = below that.
# Test: NOMO-1 AML cell viability reduction, primary screen, STK33 inhibitor project, CellTiter-Glo luminescence (AID 2330)
# Conditions: NOMO-1 AML viability, 72 h, active compounds read high, concentration not given here
row,Structure (SMILES),inhibition
1,CCn1c(=O)cc(O)c2ccccc21,27.9%
2,COc1ccc(C(C)=O)cc1CSc1nnc(-c2ccc(Br)cc2)n1-c1ccccc1,15.8%
3,Cc1ccc(S(=O)(=O)N(C)C[C@@H]2Oc3c(NC(=O)C4CCCCC4)cccc3C(=O)N([C@H](C)CO)C[C@H]2C)cc1,16.1%
4,COc1cc(C2OC(c3cc(OC)c(OC)c(OC)c3)C(C)C2C)cc(OC)c1OC (stereo not given),7.55%
5,O=C(CSc1nnc(-c2ccncc2)n1-c1ccccc1)Nc1ccc(Cl)c(Cl)c1,33.8%
6,Cc1ccc(S(=O)(=O)N(C)C[C@H]2Oc3ccc(NC(=O)CCCCCC(=O)Nc4ccccc4N)cc3C(=O)N([C@H](C)CO)C[C@H]2C)cc1,19.8%
7,Cc1noc(C)c1NC(=O)Nc1ccc2c(c1)C(=O)N([C@H](C)CO)C[C@H](C)[C@@H](CN(C)Cc1ccc3c(c1)OCO3)OCCCC[C@@H](C)O2,0.0539%
8,COc1ccc(C(=O)CCC(=O)Nc2cccnc2)c(OC)c1,1.52%
9,C[C@H]1CN([C@@H](C)CO)C(=O)Cc2cc(NC(=O)Nc3ccc(F)cc3)ccc2O[C@H]1CN(C)S(=O)(=O)c1ccc(F)cc1,126% (active)
10,CC(C)NC(=O)Nc1cccc2c1O[C@H](CN(C)CC1CCCCC1)[C@H](C)CN([C@H](C)CO)C2=O,7.14%
11,COc1ccc(NC(=O)Nc2nn(Cc3ccc(Cl)cc3Cl)cc2Br)cc1OC,39.9%
12,CCOC(=O)c1nnn2c1nc(N1CCN(c3ccccc3)CC1)c1ccccc12,101% (active)
13,O=C(CSc1nc(O)cc(=O)n1-c1ccccc1F)Nc1ccc(Cl)cc1Cl,9.63%
14,Cc1ccc(Cl)cc1NC(=O)CN(c1cccc(Cl)c1C)S(C)(=O)=O,47.6%
15,Cc1ccc(S(=O)(=O)Nc2ccc3c(c2)C(=O)N([C@@H](C)CO)C[C@@H](C)[C@H](CN(C)Cc2ccc(C(=O)O)cc2)O3)cc1,2.99%
16,Oc1cc2c(cc1O)CN(C(=S)NCCc1ccc(Cl)cc1)CCC2,96.6% (active)
17,O=C(OCC1OC(Oc2ccc(O)cc2COC(=O)C2(O)C(O)CCC(O)C2O)C(O)C(O)C1O)c1ccccc1 (stereo not given),17%
18,Cc1ccc(NC(=O)CSc2ncnc3sc(C)c(C)c23)cc1,11.3%

row,Structure (SMILES),inhibition
1,CC[N+]1=C(C)C(C)(C)c2cc(-c3ccccc3)ccc21,123% (active)
2,C[C@@H]1CN([C@H](C)CO)C(=O)Cc2cc(NC(=O)Nc3ccc4c(c3)OCO4)ccc2O[C@H]1CN(C)Cc1ccc(C(F)(F)F)cc1,77%
3,COC(=O)c1c(NC(=O)c2cc(-c3ccccn3)nc3c(C)cc(C)cc23)sc(C)c1C,19.6%
4,C[C@@H]1CN([C@@H](C)CO)C(=O)c2cccc(NC(=O)Nc3ccc(F)cc3)c2O[C@@H]1CN(C)Cc1ccc(C(=O)O)cc1,0.82%
5,COc1ccc(NC(=O)Nc2ccc3c(c2)CC(=O)N([C@H](C)CO)C[C@H](C)[C@H](CN(C)S(=O)(=O)c2ccc(OC)cc2)O3)cc1,23.1%
6,C[C@H]1CN([C@@H](C)CO)C(=O)c2cccc(NS(=O)(=O)c3cn(C)cn3)c2O[C@@H]1CN(C)C(=O)Nc1ccc(F)cc1,7.11%
7,C[C@H](CO)N1C[C@H](C)[C@H](CN(C)Cc2ccc(-c3ccccc3)cc2)Oc2ccc(NC(=O)Nc3ccc(F)cc3)cc2CC1=O,110% (active)
8,C[C@H]1CN([C@@H](C)CO)C(=O)Cc2cc(NC(=O)Cc3cn(C)c4ccccc34)ccc2O[C@H]1CN(C)Cc1ccccc1,7.92%
9,C[C@H]1CN([C@@H](C)CO)C(=O)Cc2cc(NC(=O)Nc3ccc(C(F)(F)F)cc3)ccc2O[C@H]1CN(C)Cc1ccc(C(=O)O)cc1,12.6%
10,CCN(CC)C(=O)c1ccc(O)c(OC)c1,-13.3%
11,Cc1ccc(S(=O)(=O)Nc2ccc3c(c2)C(=O)N([C@@H](C)CO)C[C@H](C)[C@@H](CN(C)Cc2ccc4c(c2)OCO4)O3)cc1,24.6%
12,C[C@H]1CN([C@@H](C)CO)C(=O)Cc2cc(NC(=O)C3CC3)ccc2O[C@@H]1CN(C)C(=O)NC1CCCCC1,-0.0688%
13,C[C@H]1CN([C@@H](C)CO)C(=O)c2cc(NC(=O)CCN3CCOCC3)ccc2O[C@@H]1CN(C)C(=O)Nc1ccc(C(F)(F)F)cc1,22.5%
14,Cc1noc(C)c1NC(=O)Nc1ccc2c(c1)CC(=O)N([C@@H](C)CO)C[C@@H](C)[C@@H](CN(C)Cc1ccc(Cl)c(Cl)c1)O2,58.1%
15,CCC(=O)O[C@]1(C(=O)CCl)[C@@H](C)CC2C3CCC4=CC(=O)C=C[C@]4(C)[C@@]3(F)[C@@H](O)C[C@@]21C (stereo not given in full),7.72%
16,C[C@@H]1CN([C@H](C)CO)C(=O)Cc2cc(NC(=O)c3ccncc3)ccc2O[C@H]1CN(C)Cc1ccc(-c2ccccc2)cc1,111% (active)
17,Cc1ccc(NC(N)=O)cc1,0.872%
